G9a block: qHTS Assay for Inhibitors of Histone Lysine Methyltransferase G9a. G9a H3K9 monomethylation, AlphaScreen, 2 h. Potency, µM (doses to about 102 µM), for the others: at the highest dose activity, negative = inhibition, most hits filed as inhibitors. hit rate 8.8% among 350,000. AID 504332, 2011; note: % is set by controls: 0 for no effect and ±100 for the full control effect; nearly all actives have a fitted effect of over 75% in size
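AlphaScreen read-out: biotin-H3K9 peptide (500 nM) methylation by 20 nM enzyme with 20 uM SAM, 2 h at room temperature after 15 min compound preincubation; anti-monomethyl H3K9 antibody plus donor/acceptor beads, 10 min dark.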
JMJD2A Tudor inh: qHTS Assay for Inhibitors of JMJD2A-Tudor Domain; Potency, µM (top dose mostly 114 µM), inactives show at the highest dose activity change, negative = inhibition, actives largely listed as inhibitors; Lysine-specific demethylase 4A (Homo sapiens), O75164; hit rate 4.4% among 390,000; AlphaScreen JMJD2A-Tudor / H3K4me3 peptide binding; note: % is set by controls: 0 for no effect and ±100 for the full control effect; nearly all actives have a fitted effect of over 50% in size
BAZ2B inh: qHTS Assay for Inhibitors of BAZ2B | hit rate 4.4% among 360,000 | Bromodomain adjacent to zinc finger domain protein 2B (Homo sapiens), Q9UIF8 | Potency, µM (highest dose often 114 µM), for the others: at the highest dose activity change, negative = inhibition, hits mostly inhibitors | AlphaScreen BAZ2B-H3K14Ac peptide displacement; note: % is set by controls: 0 for no effect and ±100 for the full control effect; nearly all actives have a fitted effect of over 60% in size
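Complex of BAZ2B and biotin-H3K14Ac (50 nM apiece) forms over 30 min at RT, then faces library compounds up to 110 uM for another 30 min; AlphaScreen beads added, 20 min dark incubation, luminescence read.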
PLK1 PBD inh: qHTS for Inhibitors of PLK1-PDB (polo-like kinase 1 - polo-box domain): Primary Screen; Plk1 PBD binding of FITC phosphopeptide, fluorescence polarization; hit rate 2.8% among 360,000; Serine/threonine-protein kinase PLK1 (Homo sapiens), P53350; Potency, µM, without a hit: max response, negative = inhibition, actives largely listed as inhibitors; note: series mostly up to about 57 µM; % is set by controls: 0 for no effect and ±100 for the full control effect; nearly all actives have a fitted effect of over 65% in size
Target sequence (P53350 whole entry, looked up, the tested form may be a part): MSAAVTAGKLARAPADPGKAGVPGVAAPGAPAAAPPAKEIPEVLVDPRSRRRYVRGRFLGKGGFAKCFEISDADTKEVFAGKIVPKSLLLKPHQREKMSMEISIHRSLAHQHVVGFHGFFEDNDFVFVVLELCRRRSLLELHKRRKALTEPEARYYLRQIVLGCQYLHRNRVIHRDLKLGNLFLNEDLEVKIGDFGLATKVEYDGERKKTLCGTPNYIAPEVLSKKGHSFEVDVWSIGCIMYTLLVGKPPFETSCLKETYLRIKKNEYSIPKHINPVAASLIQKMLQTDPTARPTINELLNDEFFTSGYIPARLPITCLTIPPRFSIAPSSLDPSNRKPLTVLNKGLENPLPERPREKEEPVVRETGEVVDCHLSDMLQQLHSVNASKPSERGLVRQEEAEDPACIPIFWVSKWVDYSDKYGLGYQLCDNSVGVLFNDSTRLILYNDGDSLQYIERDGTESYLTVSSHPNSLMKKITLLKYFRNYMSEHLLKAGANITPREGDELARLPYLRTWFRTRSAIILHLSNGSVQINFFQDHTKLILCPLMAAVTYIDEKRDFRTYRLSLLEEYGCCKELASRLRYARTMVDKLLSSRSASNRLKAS
Sfp PPTase inh: qHTS Assay for Inhibitors of Bacillus subtilis Sfp phosphopantetheinyl transferase (PPTase); 4'-phosphopantetheinyl transferase ffp (Bacillus subtilis), Q9F4F7; Biochemical Sfp PPTase activity, qHTS; Potency, µM, inactives show largest response in the series, negative = inhibition, most hits filed as inhibitors; hit rate 3.5% among 310,000;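 note: the enzyme is Sfp with the accession as filed and its product quenches rhodamine fluorescence; 0% = enzyme reaction without inhibitor and -100% = no enzyme wells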
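Compounds were incubated with enzyme (final 15 nM) for 15 min at room temperature before substrate addition started the reaction. Fluorescence at 525 nm excitation, 598 nm emission was recorded immediately and after 30 minutes.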
HP1b chromo inh: HTS for Inhibitors of HP1-beta Chromodomain Interactions with Methylated Histone Tails. Chromobox protein homolog 1 (Homo sapiens), P83916. AlphaScreen HP1-beta / biotin-H3K9me3 peptide binding. Potency, µM (titrated, usually from 114 µM), without a hit: at the top dose activity change, negative = inhibition, hits mostly inhibitors. hit rate 0.56% among 390,000; note: nearly all actives have a fitted effect of over 70% in size
Target sequence (P83916 whole entry, looked up): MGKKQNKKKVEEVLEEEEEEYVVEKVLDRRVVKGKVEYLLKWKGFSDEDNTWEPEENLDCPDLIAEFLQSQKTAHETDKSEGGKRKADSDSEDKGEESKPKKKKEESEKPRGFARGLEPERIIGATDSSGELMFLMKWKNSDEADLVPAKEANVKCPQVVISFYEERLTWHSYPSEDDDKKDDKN
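Compound inhibition of the preformed complex between 50 nM HP1-beta and 50 nM biotinylated H3K9me3 peptide was read by AlphaScreen. Buffer was PBS pH 7.4 with 0.01% Tween-20. Incubations ran 30 min at room temperature, with 10 ug/mL donor/acceptor beads.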
Numbers without * were called inactive; ? = inconclusive; · = no result shown; [ ] = dose if it differs, or a comment. Only some compounds are listed: those with a hit (about 12% of all), similar ones and a draw of the others. Calls come from the whole dose curve; as a rule, active = well fitted curve in the direction sought with a large enough effect; inconclusive = small, poorly fitted or top-dose-only effect, or another doubt; inactive = no such curve, though single readings can be large; an effect the other way counts as inactive or inconclusive. Potency is the fitted concentration of half-maximal effect.

SMILES	G9a block	JMJD2A Tudor inh	BAZ2B inh	PLK1 PBD inh	Sfp PPTase inh	HP1b chromo inh
Cc1cccc(OCC(=O)Nc2ncn[nH]2)c1C	-48.0%[59 µM]	-25.5%	50.1µM*	-10.6%	-0.4%	31.7%
COc1ccc(-c2cc(=O)c3c(O)cc(O[C@@H]4OC(COC5OC(C)C(O)C(O)[C@@H]5O)C(O)C(O)C4O)cc3o2)cc1 (some centres undefined)	-2.6%[2.33 µM]	·	·	·	3.0%	·
COc1ccc(NC(=O)/C=C/c2cccc(F)c2)cn1	2.1%[59 µM]	-30.5%	-4.8%	-14.4%	13.4%	8.7%
Cc1c(C(=O)Nc2ccc(Cl)cc2)c2ccccn2c1CCc1ccncc1	14.1µM*	-21.3%	-33.2%	-10.5%	-6.7%	18.6%
CCc1ccc(S(=O)(=O)c2cn(C)c3cc(F)c(F)cc3c2=O)cc1	-26.9%[59 µM]	-6.3%	-3.3%	·	·	25.9%
CCOC(=O)N1CCN(C(=O)c2cn(C)c3ccc(S(=O)(=O)N4CCOCC4)cc3c2=O)CC1	·	11.7%	-1.1%	2.9%	0.6%	28.3%
COc1ccc(/C=C2\Sc3ccc(C(=O)NCC4CCCO4)cc3N(C)C2=O)cc1 (centres undefined)	12.6µM*	?	-36.9%	?	50.1µM*	-4.3%
COc1cccc(CNCc2c(C(=O)O)c(C)n(Cc3ccc(F)cc3Cl)c2C)c1OC	5.9%[59 µM]	-30.5%	-33.8%	·	·	40.3%
COc1ccc(C(=O)C(CCCCC(CN(C)C)C(=O)c2ccc(OC)cc2)CN(C)C)cc1 (centres undefined)	?	-8.1%	0.0%[57.1 µM]	0.0%	18.4%	27.1%
CC(=O)Nc1ccc(N2CCCC(C)C2)c([N+](=O)[O-])c1 (centres undefined)	?	?	35.5µM*	-3.0%	15.2%	?
CC(=O)N1CCc2cc(S(=O)(=O)NC(Cc3ccccc3)C(=O)Nc3ccc(Cl)cc3)ccc21 (centres undefined)	6.6%[59 µM]	-1.7%	·	·	·	28.1%
O=C(O)C(=O)/C(=C\c1cccc(Cl)c1)c1ccc2ccccc2n1	22.4µM*	?	79.4µM*	-21.0%	-22.4%	29.0%
CCOC(=O)c1c(N2C(=O)C3C4C=CC(O4)C3C2=O)sc2c1CCCC2 (centres undefined)	1.78µM*	56.2µM*	-2.3%	-22.8%	8.91µM*	?
N/C(=N\OC(=O)c1ccc([N+](=O)[O-])cc1Cl)c1ccccn1	20µM*	?	56.2µM*	-4.2%	3.3%	-22.4%
COc1ccc(/C=C2\SC(=S)N(CCCC(=O)N3CCN(C)CC3)C2=O)cc1OC	·	-2.8%	·	3.3%	·	20.6%
CN=C1NC(C)(C)C2CCC(C)(CC2)S1	·	-4.1%	·	2.2%	·	7.9%[57 µM]
O=C(CSc1nc2ccccc2c(=O)n1Cc1ccccc1)Nc1ccc(Br)cc1C(=O)O	?	-27.9%	50.1µM*	10.6µM*	16.0%	10.6%
Fc1ccc(-c2n[nH]c(=S)n2/N=C/c2c[nH]c3ccccc23)cc1	1.78µM*	?	7.9%	-6.4%	-4.3%	20.1%
CN1CCN(c2ccc(S(=O)(=O)N3CCOCC3)cc2NC(=O)Cc2ccccc2F)CC1	21.9%[12.7 µM]	-5.8%	1.3%	-7.7%	·	31.7%
COC(=O)c1cccc(OCC(O)Cn2cnc3cc(C)c(C)cc32)c1 (centres undefined)	11.5%	-15.0%	-22.1%	-4.5%	89.1µM*	25.1%
CCN1CCN(S(=O)(=O)Cc2ccccc2)CC1	13.7%[12.7 µM]	-7.7%	-4.4%	-5.3%	0.6%	12.2%
COc1ccc(Cl)cc1NC(=O)c1c(NCc2ccc(C)o2)sc2c1CCC(C)C2 (centres undefined)	?	-34.6%	-6.4%	·	·	22.7%
COc1cccc(CNc2ccc(F)c(Cl)c2)c1	50.1µM*	25.8%	?	-3.7%	3.6%	44.1%
OC(CNC1CCCCCC1)COc1cccc2ccccc12 (centres undefined)	44.7µM*	3.55µM*	?	-2.9%	-19.5%	-18.6%
Cc1[nH]n(-c2ccccc2)c(=O)c1/C=N\NC(=O)C1COc2ccccc2O1 (centres undefined)	8.1%[59 µM]	?	70.8µM*	-1.4%	7.0%	19.3%
SMILES	G9a block	JMJD2A Tudor inh	BAZ2B inh	PLK1 PBD inh	Sfp PPTase inh	HP1b chromo inh
CCn1c(SCC(=O)Nc2ccc(N(C)C)cc2)nnc1C1CC1	39.8µM*	-8.7%	-19.5%	-0.4%	17.4%	13.4%
CCN(CC)c1ccc(/C=C2\C(=O)N(c3nnc(C)c(=O)[nH]3)N=C2C)cc1	50.1µM*	20µM*	8.91µM*	?	10µM*	-1.5%
O=C(NCc1ccccc1F)C1CCCN1S(=O)(=O)c1ccc(Cl)cc1 (centres undefined)	9.1%	0.3%	1.4%	0.5%	8.3%	35.6%
COc1ccccc1C(=O)Nc1nnc(S(=O)(=O)N2CCC(C)CC2)s1	79.4µM*	-11.3%	-4.0%[57.1 µM]	-10.6%	5.0%	59.4%
CCN(C(=O)CSc1nnc(-c2cc(OC)c(OC)c(OC)c2)o1)c1ccccc1	-45.1%[59 µM]	?	56.2µM*	·	·	16.1%
O=C(NCC1CCCN1S(=O)(=O)c1ccccc1)C(=O)NC1CC1 (centres undefined)	50.1µM*	35.5µM*	5.4%	-12.4%	·	0.1%
CCCCN(C)CCn1c(=S)[nH]c2cc(OCC)c(OCC)cc2c1=O	11.2µM*	-13.4%	-21.7%	-4.5%	3.0%	58.7%
COc1ccc(OC)c(C(=O)NC(CC(N)=O)c2ccc(NCCOc3ccccc3)c([N+](=O)[O-])c2)c1 (centres undefined)	·	?	?	-4.8%	-4.5%	-1.2%
O=C(Nc1ccc(-c2nnc3n2CCCCC3)cc1)c1cc2ccccc2o1	0.6%[59 µM]	-17.0%	-7.3%	-4.1%	1.3%	8.5%
OC(CNCc1ccco1)Cn1c2ccccc2c2ccccc21 (centres undefined)	50.1µM*	?	?	0.4%	6.7%	-9.3%
CCCn1c(C)nc2c(NC(C)CN(C)C)nc(C)nc21 (centres undefined)	·	·	·	·	13.2%	·
COC(=O)C1C(O)=C(C(C)=Nc2cccc3ccccc23)C(=O)CC1(C)C (centres undefined)	-63.9%	79.4µM*	-32.0%	-13.0%	-17.8%	-4.8%
Cc1ccccc1Nc1c(-c2ccc(N3CCOCC3)cc2)nc2ccccn12	15.8µM*	28.2µM*	17.8µM*	·	·	?
CCN(CC)c1ccc(S(=O)(=O)N2CCOCC2)cc1NC(=O)Nc1ccccc1	·	-10.3%	·	?	·	1.1%
Cc1c(Cl)cccc1NC(=O)NCCOCCn1c(=O)oc2ccccc21	-4.0%[59 µM]	-17.6%	-4.1%	·	·	13.9%
CC(=O)N(Cc1ccco1)c1nc(C(=O)Nc2ccc(Cl)cc2)c(C)s1	?	-23.2%	-13.0%	?	20µM*	?
c1ccc(CNc2ccnc(-c3cccnc3)n2)cc1	1.1%[0.501 µM]	·	·	·	-22.4%	·
COC(=O)[C@@]1(Cc2ccccc2)[C@H]2C(=O)N(C)C(=O)[C@H]2[C@H]2CN=C(SCc3ccc(Cl)cc3)N21	·	-35.5%	·	1.5%	·	18.0%
CC1(C)CC(=O)C=C(c2cccc(O)c2)C1	0.2%[2.33 µM]	-14.3%	9.8%	0.7%	·	26.7%
Cc1[nH]n(-c2ccccc2)c(=O)c1N=Nc1cccc([N+](=O)[O-])c1	·	?	?	-5.1%	11.3%	-9.4%

High-throughput results from PubChem BioAssay.
